# Source: PubChem BioAssay (NCI)
# Compounds without any hit were thinned out: in the full panel of roughly 79,000, 15% have a hit. Values without a mark were called inactive. Activity calls are given as the source filed them. Rule as the data show it: active = growth inhibition above about 70%; inactive = the rest.
# Legend:
# [1] = NCI Yeast Anticancer Drug Screen. Data for the rad52 strain (AID 147);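 also: 0% = growth of vehicle-treated control cultures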; conditions: S. cerevisiae rad52 mutant growth inhibition, hits give high values
# Procedure, shortened: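 The repair-mutant yeast strain was incubated with compounds, then growth was read and inhibition derived relative to vehicle.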
# [2] = NCI Yeast Anticancer Drug Screen. Data for the wt1 strain (AID 149);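 also: 0% = growth of vehicle-treated wt1 cultures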; conditions: S. cerevisiae wt1 strain (SPY 50644) growth inhibition, hits give high values
# Procedure, shortened: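 Each compound is tested on wt1 yeast and the loss of growth versus vehicle gives the inhibition value.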
# [3] = NCI Yeast Anticancer Drug Screen. Data for the rad50EPP+ strain (AID 151);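 also: 0% = growth of vehicle-treated control cultures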; conditions: S. cerevisiae rad50 mutant strain, hits give high values
# Procedure, shortened: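 Vehicle-normalised growth inhibition; rad50EPP+ yeast strain, altered in DNA damage repair, compound-treated.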
# [4] = NCI Yeast Anticancer Drug Screen. Data for the mgt1 strain (AID 153); conditions: S. cerevisiae mgt1 mutant growth inhibition, hits give high values
# Procedure, shortened: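 Vehicle-normalized growth inhibition is determined in mgt1 yeast, a strain selected for a defined alteration in DNA repair or cell cycle control.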
# [5] = NCI Yeast Anticancer Drug Screen. Data for the rad50 strain (AID 155);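 also: 0% = growth of vehicle-only cultures of the same strain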; conditions: S. cerevisiae rad50 strain growth inhibition, hits give high values
# Procedure, shortened: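 Vehicle-treated cultures provide the reference for the growth inhibition reported for compound-exposed, repair-deficient yeast.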
# [6] = NCI Yeast Anticancer Drug Screen. Data for the mec2-1 strain (AID 157); conditions: S. cerevisiae mec2-1 strain, hits give high values
# Procedure, shortened: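 Mutant yeast (mec2-1) grown with compound; growth inhibition relative to vehicle control reported.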
# [7] = NCI Yeast Anticancer Drug Screen. Data for the rad14 strain (AID 159);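 also: 0% = growth of vehicle-treated control cultures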; conditions: S. cerevisiae rad14 strain growth inhibition, hits give high values
# Procedure, shortened: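 Inhibition of growth is reported for a repair-deficient yeast mutant following compound treatment, calculated relative to cultures that received vehicle.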
# [8] = NCI Yeast Anticancer Drug Screen. Data for the sgs1 mgt1 strain (AID 161);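 also: 0% = growth of cultures given vehicle only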; conditions: S. cerevisiae sgs1 mgt1 strain, hits give high values
# Procedure, shortened: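 This yeast growth screen uses a strain with defined DNA-repair lesions; compound-treated growth is compared with vehicle-treated growth.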
# [9] = NCI Yeast Anticancer Drug Screen. Data for the CLN2oe strain (AID 163);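 also: 0% = growth of vehicle-only control cultures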; conditions: S. cerevisiae CLN2oe strain, hits give high values
# Procedure, shortened: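 Compounds are applied to yeast harbouring a defined cell-cycle control change; reduced growth compared with vehicle-treated controls gives the value.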
# [10] = NCI Yeast Anticancer Drug Screen. Data for the cln2 rad14 strain (AID 165);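 also: 0% = growth equal to vehicle treated cultures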; conditions: S. cerevisiae cln2 rad14 strain, hits give high values
# Procedure, shortened: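 Readout is yeast growth inhibition versus vehicle-treated controls, using a strain with cln2 and rad14 alterations exposed to compound.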
# [11] = NCI Yeast Anticancer Drug Screen. Data for the bub3 strain (AID 167); conditions: S. cerevisiae bub3 mutant strain, hits give high values
# Procedure, shortened: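 Mutant yeast screening strain plus compound; vehicle-treated cultures serve as the 0% inhibition reference.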
# [12] = NCI Yeast Anticancer Drug Screen. Data for the wt2 strain (AID 169); conditions: S. cerevisiae wt2 strain growth inhibition, hits give high values
# Procedure, shortened: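 Against vehicle-treated controls, the growth of yeast exposed to each compound was compared, and the inhibition was recorded.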
# [13] = NCI Yeast Anticancer Drug Screen. Data for the mlh1 strain (AID 171);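 also: 0% = growth of vehicle-treated control cultures of the same strain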; conditions: S. cerevisiae mlh1 strain growth inhibition, hits give high values
# Procedure, shortened: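 Measured: yeast growth. Reference: vehicle-treated controls. Organism: strain with a defined alteration affecting DNA damage repair or cell cycle control, treated with compound.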
# [14] = NCI Yeast Anticancer Drug Screen. Data for the sgs1 strain (AID 173);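 also: 0% = growth of vehicle-only control cultures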; conditions: S. cerevisiae sgs1 mutant, hits give high values
# Procedure, shortened: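 Each compound was added to cultures of the altered yeast strain. Growth was recorded, and inhibition was derived by comparison with vehicle controls.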
# [15] = NCI Yeast Anticancer Drug Screen. Data for the mlh1 rad18 strain (AID 175); conditions: S. cerevisiae mlh1 rad18 strain growth inhibition, hits give high values
# Procedure, shortened: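 Genetically defined yeast (DNA repair-deficient) exposed to compounds; growth inhibition determined relative to vehicle.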
# [16] = NCI Yeast Anticancer Drug Screen. Data for the rad18 strain (AID 177); conditions: S. cerevisiae rad18 mutant growth inhibition, hits give high values
# Procedure, shortened: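 Vehicle-treated cultures served as the baseline for scoring compound-induced growth inhibition in DNA-repair-mutant yeast.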
# [17] = at 5.0 µM (retest, dose inferred, filed as 0.5)
# [18] = at 50.0 µM (retest, dose inferred, filed as 5.0)
compound,measurement,setting,value
O=c1[nH]c2c([N+](=O)[O-])cccc2c2ccccc12,growth inhibition,[1]; at 1.2 µM,-1%
same,growth inhibition,[1]; at 3.7 µM,0%
same,growth inhibition,[1]; at 11.0 µM,6%
same,growth inhibition,[1]; at 33.0 µM,40%
same,growth inhibition,[1]; at 100.0 µM,89% (active)
same,growth inhibition,[2]; at 1.2 µM,-3%
same,growth inhibition,[2]; at 3.7 µM,-2%
same,growth inhibition,[2]; at 11.0 µM,-2%
same,growth inhibition,[2]; at 33.0 µM,5%
same,growth inhibition,[2]; at 100.0 µM,73% (active)
same,growth inhibition,[3]; at 1.2 µM,5%
same,growth inhibition,[3]; at 3.7 µM,12%
same,growth inhibition,[3]; at 11.0 µM,26%
same,growth inhibition,[3]; at 33.0 µM,52%
same,growth inhibition,[3]; at 100.0 µM,76% (active)
same,growth inhibition,[4]; at 1.2 µM,-4%
same,growth inhibition,[4]; at 3.7 µM,-3%
same,growth inhibition,[4]; at 11.0 µM,-3%
same,growth inhibition,[4]; at 33.0 µM,19%
same,growth inhibition,[4]; at 100.0 µM,90% (active)
same,growth inhibition,[5]; at 1.2 µM,2%
same,growth inhibition,[5]; at 3.7 µM,-42%
same,growth inhibition,[5]; [17],7%
same,growth inhibition,[5]; at 11.0 µM,33%
same,growth inhibition,[5]; at 33.0 µM,53%
same,growth inhibition,[5]; [18],80% (active)
same,growth inhibition,[5]; at 50.0 µM,96.2% (active)
same,growth inhibition,[5]; at 100.0 µM,95% (active)
same,growth inhibition,[6]; at 1.2 µM,0%
same,growth inhibition,[6]; at 3.7 µM,0%
same,growth inhibition,[6]; [17],4%
same,growth inhibition,[6]; at 11.0 µM,3%
same,growth inhibition,[6]; at 33.0 µM,17%
same,growth inhibition,[6]; [18],52%
same,growth inhibition,[6]; at 50.0 µM,96% (active)
same,growth inhibition,[6]; at 100.0 µM,89% (active)
same,growth inhibition,[7]; at 1.2 µM,2%
same,growth inhibition,[7]; at 3.7 µM,5%
same,growth inhibition,[7]; at 11.0 µM,12%
same,growth inhibition,[7]; at 33.0 µM,24%
same,growth inhibition,[7]; at 100.0 µM,86% (active)
same,growth inhibition,[8]; [17],2%
same,growth inhibition,[8]; [18],51%
same,growth inhibition,[8]; at 50.0 µM,96.8% (active)
same,growth inhibition,[9]; at 1.2 µM,-13%
same,growth inhibition,[9]; at 3.7 µM,-15%
same,growth inhibition,[9]; at 11.0 µM,-16%
same,growth inhibition,[9]; at 33.0 µM,-29%
same,growth inhibition,[9]; at 100.0 µM,12%
same,growth inhibition,[10]; [17],-13%
same,growth inhibition,[10]; [18],11%
same,growth inhibition,[10]; at 50.0 µM,93% (active)
same,growth inhibition,[11]; at 1.2 µM,-4%
same,growth inhibition,[11]; at 3.7 µM,-6%
same,growth inhibition,[11]; [17],3%
same,growth inhibition,[11]; at 11.0 µM,0%
same,growth inhibition,[11]; at 33.0 µM,28%
same,growth inhibition,[11]; [18],72% (active)
same,growth inhibition,[11]; at 50.0 µM,95% (active)
same,growth inhibition,[11]; at 100.0 µM,90% (active)
same,growth inhibition,[12]; at 1.2 µM,-2%
same,growth inhibition,[12]; at 3.7 µM,6%
same,growth inhibition,[12]; at 11.0 µM,-1%
same,growth inhibition,[12]; at 33.0 µM,12%
same,growth inhibition,[12]; at 100.0 µM,84% (active)
same,growth inhibition,[13]; at 1.2 µM,-2%
same,growth inhibition,[13]; at 3.7 µM,-2%
same,growth inhibition,[13]; at 11.0 µM,0%
same,growth inhibition,[13]; at 33.0 µM,18%
same,growth inhibition,[13]; at 100.0 µM,88% (active)
same,growth inhibition,[14]; at 1.2 µM,-2%
same,growth inhibition,[14]; at 3.7 µM,0%
same,growth inhibition,[14]; at 11.0 µM,7%
same,growth inhibition,[14]; at 33.0 µM,40%
same,growth inhibition,[14]; at 100.0 µM,90% (active)
same,growth inhibition,[15]; [17],4%
same,growth inhibition,[15]; [18],41%
same,growth inhibition,[15]; at 50.0 µM,96.2% (active)
same,growth inhibition,[16]; at 1.2 µM,3%
same,growth inhibition,[16]; at 3.7 µM,9%
same,growth inhibition,[16]; at 11.0 µM,26%
same,growth inhibition,[16]; at 33.0 µM,73% (active)
same,growth inhibition,[16]; at 100.0 µM,96% (active)
